# Measured values published in PubChem BioAssay (NCATS).
# Records with an inconclusive call do not appear. A call without a number means that no potency is given here. Values without a mark were called inactive. Calls of active or inactive are those of the source. Calls follow the shape of the dose curve; as a rule, active = well fitted inhibition curve with a large enough effect; inconclusive = small, poorly fitted or top-dose-only effect; inactive = no such curve, though single readings can be large or run the other way.
# Experiment: Primary fluorescence-based thiol-reactive (MSTI) qHTS assay for identification of artifact compounds. (AID 1845221); also: nearly all actives have a fitted effect of over 65% in size;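 as to activity change, negative = thiol reactive: thiol-reactive compounds lower the probe fluorescence signal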
# Details: MSTI thiol-reactivity probe, 1 h; series mostly up to 53.8 µM
# Method in brief: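 First, 4 uM MSTI in 2% DMSO/PBS pH 7.4 was dispensed; next, compounds were added; then plates sat 1 h at room temperature without light. Finally, emission at 598 nm was recorded.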
# Potency is read from the fitted curve at half-maximal effect.
SMILES,Potency,"activity change, negative = thiol reactive"
Cc1nc2ccccc2c(-c2ccc3c4c(ccnc24)CCO3)c1[C@H](OC(C)(C)C)C(=O)O,inactive,–
COc1cccc(Cn2ncc3c4sc(S(C)=O)cc4n(C)c3c2=O)c1 (stereo not drawn),inactive,–
O=C(/C=C/C=C/c1ccc2c(c1)OCO2)N1CCCCC1,inactive,–
C[C@@H]1O[C@@H](O[C@H]2[C@H](O)[C@@H](O)[C@H](OC(=O)[C@]34CCC(C)(C)C[C@H]3C3=CCC5[C@@]6(C)CC[C@H](O[C@@H]7O[C@H](C(=O)O)[C@@H](O)[C@H](O)[C@H]7O)C(C)(C)C6CC[C@@]5(C)[C@]3(C)CC4)O[C@@H]2CO)[C@H](O)[C@H](O)[C@H]1O (stereo partly drawn),–,74.8% [at 11.5 µM]
COc1ccc2[nH]c(S(=O)Cc3ncc(C)c(OC)c3C)nc2c1 (stereo not drawn),11.9 µM (active),–
COc1cc(O)cc2c1C(=O)OC(C)C2 (stereo not drawn),inactive,–
C=C1CC[C@]2(C(=O)O[C@@H]3O[C@H](CO)[C@@H](O)[C@H](O)[C@H]3O)CC[C@]3(C)C(=CCC4[C@@]5(C)C[C@H](O)[C@@H](O[C@@H]6O[C@H](C(=O)O)[C@@H](O)[C@H](O)[C@H]6O)[C@](C)(C=O)C5CC[C@]43C)C2C1 (stereo partly drawn),–,113% [at 11.5 µM]
C/C=C/C=C/C(O)=C1/C(=O)[C@]2(C)C(=O)[C@@](C)(O)[C@H]1[C@H]([C@@]1(C)OC(=O)C(C)=C1O)[C@H]2C(=O)CC/C=C/C,4.12 µM (active),–
C[C@@H]1O[C@@H](O[C@H]2[C@H](O)[C@@H](O[C@@H]3O[C@H](CO)[C@H](O)[C@H](O)[C@H]3O)[C@H](O[C@H]3CC[C@@]4(C)C(CC[C@]5(C)C4CC=C4[C@@H]6CC(C)(C)CC[C@]6(C(=O)O[C@@H]6O[C@H](CO)[C@@H](O)[C@H](O)[C@H]6O)CC[C@]45C)C3(C)C)O[C@@H]2C(=O)O)[C@H](O)[C@H](O)[C@H]1O (stereo partly drawn),–,349% [at 11.5 µM]
CC1(C)CC[C@]2(C(=O)O[C@@H]3O[C@H](CO[C@@H]4O[C@H](CO)[C@@H](O)[C@H](O)[C@H]4O)[C@@H](O)[C@H](O[C@@H]4O[C@H](CO)[C@@H](O)[C@H](O)[C@H]4O)[C@H]3O)CC[C@]3(C)C(=CCC4[C@@]5(C)CC[C@H](O[C@@H]6OC[C@@H](O)[C@H](O)[C@H]6O)[C@@](C)(C(=O)O)C5CC[C@]43C)[C@@H]2C1 (stereo partly drawn),–,183% [at 11.5 µM]
CCCC/C=C\CCCCCc1cc(=O)c2ccccc2n1C,inactive,–
C=C1C(O)C(O)C2(CC3C(C)=CCC4C(C)(C(=O)O)CCCC34C)OC2C1O (stereo not drawn),5.21 µM (active),–
CC1OC(OC2C(OC(=O)[C@]34CCC(C)(C)C[C@H]3C3=CCC5[C@@]6(C)CC[C@H](OC7OC(C(=O)O)C(O)C(O)C7O)C(C)(C)C6CC[C@@]5(C)[C@]3(C)CC4O)OC(CO)C2O)C(O)C(O)C1OC1OCC(O)C(O)C1O (stereo partly drawn),–,111% [at 11.5 µM]
O=C(Nc1ccccc1)Nc1ccc(-c2ccc(C(=O)C3CCCC3C(=O)O)cc2)cc1 (stereo not drawn),inactive,–
COCc1c(O)c(C(=O)O)c(C)c2c1OC(=O)c1c(C)cc(O)c(CO)c1O2,5.21 µM (active),–
CCCC1=CC2=C(CO1)C(=O)C(C)(O)C(OC(=O)c1c(C)cc(OC)cc1O)C2 (stereo not drawn),inactive,–
CC1(C)CCC[C@]2(C)C1CC=C(CO)[C@H]2CC/C(=C/CO)CO (stereo partly drawn),inactive,–
CCOC(=O)C(CCc1ccccc1)NC1CCCN2CCCC(C(=O)O)N2C1=O (stereo not drawn),inactive,–
OCC(O)C(c1c[nH]c2ccccc12)c1c[nH]c2ccccc12 (stereo not drawn),6.7 µM (active),–
C=C(CC/C=C(\C)C(=O)O)C1(O)CC=C(C)CC1 (stereo not drawn),inactive,–
CC1(C)CC[C@]2(C(=O)O[C@@H]3O[C@H](CO[C@@H]4O[C@H](CO)[C@@H](O)[C@H](O)[C@H]4O)[C@@H](O)[C@H](O[C@@H]4O[C@H](CO)[C@@H](O)[C@H](O)[C@H]4O)[C@H]3O)[C@H](O)C[C@]3(C)C(=CCC4[C@@]5(C)CC[C@H](O[C@@H]6OC[C@@H](O)[C@H](O)[C@H]6O)[C@@](C)(C(=O)O)C5CC[C@]43C)[C@@H]2C1 (stereo partly drawn),–,59.1% [at 11.5 µM]
C/C=C1\[C@H](O[C@@H]2O[C@H](CO)[C@@H](O)[C@H](O)[C@H]2O)OC=C(C(=O)OCCc2ccc(O)cc2)[C@H]1CC(=O)OCCc1ccc(O)cc1,inactive,–
COc1ccc(CCC(=O)c2c(O)cc(O[C@@H]3O[C@H](CO)[C@@H](O)[C@H](O)[C@H]3O[C@@H]3O[C@@H](C)[C@H](O)[C@@H](O)[C@H]3O)cc2O)cc1O,inactive,–
